# From PubChem BioAssay (EPA / NIEHS)
# Active and inactive are the calls of the source. The calls were made as follows: active = hit-call score of the fitted dose curve at least 0.9, where 1 is the maximum; inactive = score below 0.9.
# Assay: APR_HepG2_StressKinase_72hr: Apredica 72-hour HepG2 Assay for Stress Kinase (AID 2282921)
# Settings: HepG2 stress kinase (phospho-c-Jun) imaging, actives raise or lower the signal
# Method: APR_HepG2_72hr is a cell-based, multiplexed-readout assay that uses HepG2, a human liver cell line, with measurements taken at 72 hours after chemical dosing in a 384-well plate.APR_HepG2_StressKinase_72hr is one of 10 assay component(s) measured or calculated from the APR_HepG2_72hr assay. It is designed to make measurements of enzyme activity, a form of enzyme reporter, as detected with fluorescence intensity signals by HCS Fluorescent Imaging technology.Data from the assay component APR_HepG2_StressKinase_72hr was analyzed into 1 assay endpoint. This assay endpoint, APR_HepG2_StressKinase_72hr, was analyzed with bidirectional fitting relative to DMSO as the negative control and baseline of activity. Using a type of enzyme reporter, measures of protein for gain or loss-of-signal activity can be used to understand the signaling at the pathway-level as they relate to the gene . Furthermore, this assay endpoint can be referred to as a primary readout, because this assay has produced multiple assay endpoints where this one serves a signaling function. To generalize the intended target to other relatable targets, this assay endpoint is annotated to the cell cycle intended target family, where the subfamily is stress response.
# Cells were treated with dimethyl sulfoxide (DMSO) as a solvent control at a final concentration of 0.5% v/v or with compounds in DMSO with a resulting final DMSO concentration of 0.5% v/v. Compound treatment was done at concentrations of 0.39, 0.78, 1.56, 3.12, 6.24, 12.5, 25, 50, 100, and 200 uM in duplicate on each plate. Cells were treated with compounds for 1, 24, or 72 hr. Carbonyl […] m-chloro-phenylhydrazone (CCCP) and taxol were used as positive controls for mitochondrial function and cytoskeletal stability, respectively; DMSO served as the negative control for this experiment. Cells were fixed by the direct addition of 50 uL formaldehyde in Hank's Balanced Salt Solution (HBSS) to a final concentration of 3.7%. After incubation in the fixation medium for 30 min at room temperature (293-298 K), cells were rinsed twice with HBSS and treated with cell permeabilization buffer (16 uL of 0.5% Triton X-100) for 10 min at room temperature (293-298 K) before labeling. For mitochondrial membrane potential and mitochondrial measurements, pre-fixed cells were incubated with 50 uL of MitoTracker Red CMXRos (Invitrogen) at a concentration of 250 nM for 30 min before fixation. In the remaining cases, post-fixed cells were labeled by incubation with a multiplexed mixture of primary antibodies in HBSS for 60 min at room temperature (293-298 K) to detect immunoreactivity of c-Jun (1:500), phospho-histone H3 (1:100), phospho-histone H2A.x (1:200), p53 (1:400), alpha-tubulin (1:200) and Hoechst 33342 (2 ug/mL). Cells were labeled for multiplexed imaging on two separate plates: a) Hoechst 33342, MitoTracker Red, phospho-histone H3, and alpha-tubulin, and b) Hoechst 33342, phospho-histone H2A.x, and c-Jun. A final rinse with HBSS (50 uL) was performed before analysis. The primary and secondary antibodies for the proteins were phospho-histone H3 (rabbit anti-phospho-histone H3 and FITC-donkey anti-rabbit IgG), phospho-histone H2A.x (mouse anti-phospho-histone H2A.x and FITC-donkey anti-mouse IgG), c-Jun (rabbit anti-phospho-c-Jun and Cy3-donkey anti-rabbit IgG), p53 (sheep anti-p53 and Cy5-donkey anti-sheep IgG), alpha-tubulin (mouse anti-alpha-tubulin and Cy5-donkey anti-mouse IgG). These antibodies are available as the CellCiphr HepG2 assay kit (Millipore).Digital images of each well were captured using a Cellomics ArrayScan VTI (Thermo Scientific Cellomics) (0.8 NA objective, 0.63x optical coupler, and XF-93 filter set) at 20x magnification. The images were acquired using the autofocus feature of the ArrayScan instrument, which entails the following steps. First, the camera focuses on channel 1 (Hoechst 33342), where nuclei are identified. Second, a Z offset of 1 um is used for capturing mitochondria (MitoTracker Red). […]
SMILES,outcome,AC50
CCOC(=O)COc1ccc2c(c1)CC(NCC(O)c1cccc(Cl)c1)CC2 (stereo not given),inactive,
C=CC(=C)CCC=C(C)C,inactive,
CC(C)c1cccc(C(C)C)c1N1C(=O)c2ccc(O)cc2C1=O,,6.1 µM (active)
CC(C)CCCCCCCOC(=O)CCCCC(=O)OCCCCCCCC(C)C,inactive,
CC(C)=CCC/C(C)=C\CO,inactive,
CCCCC(CC)COC(=O)c1ccc(C(=O)OCC(CC)CCCC)cc1 (stereo not given),inactive,
CC[C@H]1OC(=O)[C@H](C)[C@@H](O[C@H]2C[C@@](C)(OC)[C@@H](O)[C@H](C)O2)[C@H](C)[C@@H](O[C@@H]2O[C@H](C)C[C@H](N(C)C)[C@H]2O)[C@](C)(O)C[C@@H](C)C(=O)[C@H](C)[C@@H](O)[C@]1(C)O,inactive,
CCCCC(CC)COC(=O)CCCCCCCCC(=O)OCC(CC)CCCC (stereo not given),inactive,
O=c1n(CC2CO2)c(=O)n(CC2CO2)c(=O)n1CC1CO1 (stereo not given),inactive,
Cc1ccc(N)cc1O,inactive,
Nc1cccc(N)c1,inactive,
CCCCCCCCO,inactive,
Cc1[nH]cnc1C[C@H]1CCc2c(C)c3ccccc3n2C1=O,,65 µM (active)
Cn1cnc([N+](=O)[O-])c1Sc1ncnc2nc[nH]c12,inactive,
Clc1nc(Cl)c(Cl)c(Cl)c1Cl,,68.5 µM (active)
COC(=O)c1ccccc1O,inactive,
Cc1c(-c2cccnc2)c2ccccc2n1CCCCC(=O)O,inactive,
Cn1c(=O)c2c(ncn2C)n(C)c1=O,inactive,
COC(=O)c1c(Cl)c(Cl)c(C(=O)OC)c(Cl)c1Cl,inactive,
CC1=CC(=O)CC(C)(C)C1,inactive,

SMILES,outcome,AC50
O=C1OC(=O)C2C3C=CC(C3)C12 (stereo not given),inactive,
CCn1nc(Cc2ccccc2)cc1C1CCN(C[C@H]2C[C@H](N(C)[C@@H](C(=O)O)C(C)C)C[C@@H]2c2cccc(F)c2)CC1,inactive,
CC(C)CC(C)(O)C#CC(C)(O)CC(C)C (stereo not given),inactive,
CCCN(C1CCN(C(=O)C2CCNCC2)CC1)[C@@H]1CCc2ccc(OC)cc2C1,inactive,
CC(=O)c1ccc2c(c1)[C@H](NC(=O)c1ccc(F)cc1)[C@@H](O)C(C)(C)O2,inactive,
CCOc1cccc(-n2cc(C(=O)N3CCN(c4cc(C(=O)O)c5ccccc5c4)CC3)nc2-c2ccc(C)cc2)c1,,60.2 µM (active)
C[C@](N)(Cc1ccc(O)c(O)c1)C(=O)O,inactive,
CC(C)(O)c1coc(S(=O)(=O)NC(=O)Nc2c3c(cc4c2CCC4)CCC3)c1,inactive,
CC[C@H](C)C(=O)O[C@H]1C[C@@H](C)C=C2C=C[C@H](C)[C@H](CC[C@@H]3C[C@@H](O)CC(=O)O3)[C@H]21,inactive,
Cn1c(=O)cc(Oc2ccc(F)cc2F)c2cnc(NCC(C)(C)O)nc21,inactive,
Cc1ccc(S(=O)(=O)O)cc1C,inactive,
C=CCCCCCCCCC(=O)O,inactive,
CC(=O)OC[C@H]1O[C@@](COC(C)=O)(O[C@H]2O[C@H](COC(C)=O)[C@@H](OC(C)=O)[C@H](OC(C)=O)[C@H]2OC(C)=O)[C@@H](OC(C)=O)[C@@H]1OC(C)=O,inactive,
CN(C)c1ccc(Cc2ccc(N(C)C)cc2)cc1,inactive,
CCOCCO,inactive,
CC(C)CCO,inactive,
Cc1ccc(O)cc1,inactive,
Oc1ccc2c(c1)-c1ccccc1C2,inactive,
C1=CCCC=CCCC=CCC1,inactive,
O=c1[nH]c2ccc(S(=O)CCN3CCC(Cc4ccc(F)cc4)CC3)cc2o1 (stereo not given),inactive,
